From the supplement of paper PMC6555819

Tested on: VDR:RXRa (NR concentration 270 nM, RXRa partner concentration 90 nM)
Assay: PBM binding z-score (relative to random genomic background probes); higher = stronger binding; sequences stand for … in GC…GCGATTGACAGCGTAGAATGAAGG
Method: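 Protein-binding microarray (Agilent 4x180K custom design, double-stranded 60-nt probes: 5' GC cap, 34-nt variable region, 24-nt constant primer region; full probe sequence given). Purified or IVT nuclear receptor:RXRα heterodimers (3:1 NR:RXRα, mostly 270:90 nM) or homodimers were incubated for 1 h in PBS with 2% milk and no ligand, then detected with Alexa488 antibodies. Fluorescence from o1-orientation probes (~5 replicates averaged) was converted to z-scores against 500 random hg19 background probes. Variable regions are seed direct-repeat (DR0–DR5) sites, all their single-nucleotide variants and half-site ablations.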

Sequence | PBM binding z-score
GGAACGAGGGCAAATTTGATAGCATCTGTCGACG | 0.619
ATCTCGAGGTAAAGTTCAGTGAAAGATCGATAGA | 1.64
CCTCCTGGGCCATCAGGTCATTGATATCAACGTT | 1.76
ACGTACGGGTCAACGAGGTTATAGCACGCGTATA | 7.49
CTCGAAAGGTCGTGCTCAGGTGAGTTTACCAAAC | 3.98
ACTAGCAGGCCAAGTCTGGGTCACTCAAACAAAG | 0.77
AGCTCTAGGTAACAAGTTCAGTGAAAGAGAGGAC | 1.94
GCATATAGGTAATACAAGGTGATAGTCCGATTGT | -0.0322
ACTAGTTGGTCAGCTGAGGTCAGACACAATTCGG | 3.07
CCTGGGAGGACAGAAGGTCAGAGCTGTCCGCTTT | 1.04
CGAACGAGGGCATGAGTTGTTAGCAAATGCCGAT | 0.896
TCTTGTAGATTAAGCAGGTTAAGAAAGCCTGAGT | 0.313
CATACAGCGTCAGCTAGGCCAGAGTAGGGACGGC | -0.851
ATAACGAGGGCACGCTGAGTTGATAGCAGAGTAG | 2.27
GCTGCTAGGTCAACTGATTGTCAGCTAAAGCTCG | 1.14
CCTAGCAGGCCAGGGTCACTCGAGCATTTCGCTT | 2.54
CCTACTGGGCCATTCAGGGGTCATTGATCATATG | 4.82
CCTACTGGGCCACGAAAGGTCATTGGTTCAGTGA | 4.55
GCGTACGGGTCAAAGGTTATAGCATGAATAGAAT | 5.59
TCTTGTAGATCATCAGGAGGTTAAGAAAGATCGA | 0.351

Sequence | PBM binding z-score
CTCGAAAGATCGGTTGAGGTGAGTATACGGATAA | -0.152
TCTAGTTTGTCAAAGGTCACACACTCGAAATGCG | 5.12
TGTCAAAGTTCAAAGGTAACGTGAGTATCCACAC | 5.2
CCTTACGGGTCACGAGGTTATAGGACGACGAGCG | 4.9
TAGCCTAGGTCATGCGGGCCAGTCTAGTGTCGGC | 2.82
CTCGAAAGGTCGTGCTGAGGTGAGTATACCAAAC | 3.85
TGAATGAGGTTATAAGATGAGGGAACGTTGCAAA | 0.832
CGTTCAAGGTCAAGGTCAGTGAAAGAGACTCGAA | 5
CCTGCTAGGGCAATGGTCAGCTAAAGCAGCTCGC | -0.874
CTACCAAGCTGAACAAGGTCGTTGATTACTATTC | 1.51
GATACAGGGTCAGTTAGAGGCCAGAGTATGGAAA | 2.97
AGAACGAGGGCCATGAGTTGATAGCACGGGTGGC | 0.196
GATCCAGGGTCAAGGCCAGAGTACGCGTATTGAT | 4.58
AGAATGAGGTTAATAAGATCAGGGAATTGCGGTC | 2.02
TCGAGTAGGTTACGAATGGGGCATTCAGCTTTCT | -0.137
CCTATTAGTTGACCCTAAGGGCAACCGAAGCTCG | 3.74
TCATGTAGGTAAATGCTAGGTGAAAGTCCGATCT | 0.587
ACTCGGAGGACTAAGGTCAGAGCTACGCCAGTGA | 1.65
TCGAGTAGGTTGCCAATGGGGCATTCAGCTTTCT | -0.316
TCTCGGAGGACACGAAGGTCGGAGCTTTCCAGAG | 0.528
